Test results published in PubChem BioAssay (Tox21).
Results filed as inconclusive are left out. Activity calls are given as the source filed them. Unless noted, calls come from the whole dose curve.

How the values were obtained:
[1] = target: Peroxisome proliferator-activated receptor delta (Homo sapiens) (UniProt Q03181); assay: qHTS assay to identify small molecule agonists of the peroxisome proliferator-activated receptor delta (PPARd) signaling pathway (AID 743212); note: potency is the fitted concentration of half-maximal effect
Chain of Peroxisome proliferator-activated receptor delta (Homo sapiens) (Q03181 whole entry, looked up): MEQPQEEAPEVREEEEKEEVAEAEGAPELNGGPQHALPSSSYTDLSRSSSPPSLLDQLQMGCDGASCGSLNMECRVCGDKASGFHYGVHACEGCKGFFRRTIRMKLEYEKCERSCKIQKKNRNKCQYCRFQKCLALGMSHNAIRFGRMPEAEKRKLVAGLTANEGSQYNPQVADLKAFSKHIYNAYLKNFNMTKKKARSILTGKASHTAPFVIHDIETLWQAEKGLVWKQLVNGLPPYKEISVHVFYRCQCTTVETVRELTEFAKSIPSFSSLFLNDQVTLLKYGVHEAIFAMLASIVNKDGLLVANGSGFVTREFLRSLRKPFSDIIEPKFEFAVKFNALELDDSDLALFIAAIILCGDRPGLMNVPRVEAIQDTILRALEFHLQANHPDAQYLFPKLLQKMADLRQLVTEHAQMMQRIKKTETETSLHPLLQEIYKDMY
Outline: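 GeneBLAzer PPARd UAS-bla HEK293H cells (beta-lactamase reporter under UAS control), plated and rested 5 h at 37 C, then exposed to compounds in DMSO at 37 C; LiveBLAzer B/G FRET substrate added, 2 h room temperature, fluorescence read.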

[2] = qHTS assay to identify small molecule antagonists of the peroxisome proliferator-activated receptor delta (PPARd) signaling pathway - cell viability counter screen (AID 743213; active = well fitted curve in the direction sought with a large enough effect in the repeat runs; an effect the other way counts as inactive or inconclusive; note: nearly all actives have a fitted effect of over 50% in size; note: potency is the fitted concentration of half-maximal effect)
Outline: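 CellTiter-Glo was added to PPARd-bla HEK293H wells following 17 h compound treatment in the presence of 300 nM L165041. Luminescence was recorded after 30 min at room temperature.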

[3] = qHTS assay to identify small molecule agonists of the farnesoid-X-receptor (FXR) signaling pathway - cell viability counter screen (AID 743218; active = well fitted curve in the direction sought with a large enough effect in the repeat runs; an effect the other way counts as inactive or inconclusive; note: nearly all actives have a fitted effect of over 45% in size; note: potency is the fitted concentration of half-maximal effect)
Outline: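 In GeneBLAzer FXR-UAS-bla HEK 293T cells, compounds act for 16 h at 37 C. Cell viability is then scored in the reporter wells by CellTiter-Glo, 30 min at RT, luminescence.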

[4] = target: Bile acid receptor (Homo sapiens) (UniProt Q96RI1); assay: qHTS assay to identify small molecule agonists of the farnesoid-X-receptor (FXR) signaling pathway (AID 743220; active = well fitted activation curve with a large enough effect in the signal ratio in the repeat runs, not every such curve was filed as active; the % refers to the signal ratio; note: % is set by controls: 0 for no effect and ±100 for the full control effect)
Chain of Bile acid receptor (Homo sapiens) (Q96RI1 whole entry, looked up): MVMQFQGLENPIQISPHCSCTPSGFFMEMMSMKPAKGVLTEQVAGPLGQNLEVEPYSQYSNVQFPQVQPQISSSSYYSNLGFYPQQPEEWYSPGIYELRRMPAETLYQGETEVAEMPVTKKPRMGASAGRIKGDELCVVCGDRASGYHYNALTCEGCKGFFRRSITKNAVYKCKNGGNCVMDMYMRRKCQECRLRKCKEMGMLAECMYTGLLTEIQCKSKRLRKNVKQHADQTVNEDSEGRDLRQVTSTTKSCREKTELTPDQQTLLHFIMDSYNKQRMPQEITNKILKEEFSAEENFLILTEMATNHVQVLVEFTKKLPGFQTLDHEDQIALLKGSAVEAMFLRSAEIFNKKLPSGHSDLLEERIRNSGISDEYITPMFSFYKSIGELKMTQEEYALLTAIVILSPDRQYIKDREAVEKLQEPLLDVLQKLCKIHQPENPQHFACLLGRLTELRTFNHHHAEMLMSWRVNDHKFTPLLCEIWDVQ
Outline: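 Beta-lactamase reporter under UAS control in GeneBLAzer FXR HEK 293T cells (5000/well) measured with LiveBLAzer FRET substrate after 2 h at room temperature. Compound exposure lasted 16 h at 37C.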

[5] = qHTS assay to identify small molecule antagonists of the farnesoid-X-receptor (FXR) signaling pathway - cell viability counter screen (AID 743221; active = well fitted cell-killing curve with a large enough effect in the repeat runs, not every such curve was filed as active; note: % is set by controls: 0 for no effect and ±100 for the full control effect; nearly all actives have a fitted effect of over 50% in size)
Outline: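 CellTiter-Glo, 30 min RT, luminescence; same wells as the LiveBLAzer FRET read. Cells: FXR-UAS-bla HEK 293T. Treatment: compound with chenodeoxycholic acid 50 uM final, 16 h at 37 C.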

[6] = qHTS assay to identify small molecule agonists of the vitamin D receptor (VDR) signaling pathway - cell viability counter screen (AID 743224; active = well fitted curve in the direction sought with a large enough effect in the repeat runs; an effect the other way counts as inactive or inconclusive; note: nearly all actives have a fitted effect of over 50% in size; note: potency is the fitted concentration of half-maximal effect)
Outline: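 VDR-bla cell line, quantitative HTS format; 16 h compound incubation (37C, 5% CO2); ATP-based CellTiter-Glo luminescence measured in the reporter assay wells.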

[7] = qHTS assay to identify small molecule agonists of the NFkB signaling pathway - cell viability counter screen (AID 1159515); note: series mostly up to about 61 µM; % is set by controls: 0 for no effect and ±100 for the full control effect; nearly all actives have a fitted effect of over 55% in size
Outline: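 Viability in NFkB-bla ME-180 cells was measured by CellTiter-Glo luminescence, 30 min room temperature, in wells already treated 5 hr with compounds and read for reporter FRET.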

[8] = qHTS assay to identify small molecule agonists of the endoplasmic reticulum stress response signaling pathway (AID 1159516; active = well fitted activation curve with a large enough effect in the signal ratio in the repeat runs, not every such curve was filed as active; the % refers to the signal ratio; note: potency is the fitted concentration of half-maximal effect)
Outline: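 ER stress element reporter (bla) in HeLa. 1,500 cells/well, overnight attachment; 5 hr compound; 2 hr RT substrate; dual-emission fluorescence.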

[9] = qHTS assay to identify small molecule agonists of the endoplasmic reticulum stress response signaling pathway - cell viability counter screen (AID 1159517);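 note: HeLa cells carrying an ER stress response element beta-lactamase reporter; series mostly up to about 61 µM; % is set by controls: 0 for no effect and ±100 for the full control effect; nearly all actives have a fitted effect of over 50% in size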
Outline: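 Luminescence readout: CellTiter-Glo, 30 min RT, same wells as the ESRE-bla reporter read. HeLa ESRE-bla, 1,500 cells/well, o/n 37 C; cpd 5 hr 37 C/5% CO2.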

[10] = target: Nuclear receptor ROR-gamma (Homo sapiens) (UniProt P51449); assay: qHTS assay to identify small molecule antagonists of the retinoid-related orphan receptor gamma (ROR-gamma) signaling pathway (AID 1159521; active = well fitted curve in the direction sought with a large enough effect in the repeat runs; an effect the other way counts as inactive or inconclusive; note: nearly all actives have a fitted effect of over 50% in size; note: potency is the fitted concentration of half-maximal effect)
Outline: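 Readout: ONE-Glo luciferase luminescence, 30 min at room temperature. System: Tet-on RORγ CHO, RORE-LUC. Sequence: compound 2 h, doxycycline 1 uM final, 16 h at 37 C.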

[11] = qHTS assay to identify small molecule agonists of the AP-1 signaling pathway - cell viability counter screen (AID 1159525); note: nearly all actives have a fitted effect of over 55% in size
Outline: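 ME-180 AP-1-bla, 2500 cells/well, Opti-MEM + 0.5% dialyzed FBS; overnight 37 °C; cpd 15-pt titration, 5 h 37 °C; CellTiter-Glo 30 min RT; luminescence read; normalised to TOAB and DMSO controls.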

[12] = qHTS assay to identify small molecule agonists of the peroxisome proliferator-activated receptor delta (PPARd) signaling pathway - cell viability counter screen (AID 743211; active = well fitted curve in the direction sought with a large enough effect in the repeat runs; an effect the other way counts as inactive or inconclusive; note: nearly all actives have a fitted effect of over 55% in size; note: potency is the fitted concentration of half-maximal effect)
Outline: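 Multiplexed format: after the 2 h room-temperature LiveBLAzer B/G FRET step, CellTiter-Glo was added to the same wells. Luminescence after 30 min gave cell viability; compound exposure was 17 h at 37C.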

[13] = target: Peroxisome proliferator-activated receptor delta (Homo sapiens) (UniProt Q03181); assay: qHTS assay to identify small molecule antagonists of the peroxisome proliferator-activated receptor delta (PPARd) signaling pathway (AID 743215; active = well fitted inhibition curve with a large enough effect in the signal ratio in the repeat runs, not every such curve was filed as active; the % refers to the signal ratio;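 note: cells stimulated with agonist L165041 at 300 nM final during compound exposure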; note: potency is the fitted concentration of half-maximal effect)
Outline: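 Antagonist-mode beta-lactamase reporter screen: HEK293H cells with UAS-bla under PPARd control, stimulated by 300 nM L165041 (final) alongside test compound for 17 h at 37 C, then FRET fluorescence after 2 h substrate incubation.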

[14] = qHTS assay to identify small molecule antagonists of the vitamin D receptor (VDR) signaling pathway - cell viability counter screen (AID 743225; active = well fitted curve in the direction sought with a large enough effect in the repeat runs; an effect the other way counts as inactive or inconclusive; note: nearly all actives have a fitted effect of over 50% in size; note: potency is the fitted concentration of half-maximal effect)
Outline: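 Cytotoxicity toward the VDR-bla HEK 293T line was scored by ATP-based CellTiter-Glo luminescence, read in the wells already used for the beta-lactamase readout after 16 h compound treatment under 3 nM 1-alpha,25-dihydroxyvitamin D3 stimulation.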

[15] = qHTS assay to identify small molecule antagonists of the retinoid-related orphan receptor gamma (ROR-gamma) signaling pathway - cell viability counter screen (AID 1159520; active = well fitted curve in the direction sought with a large enough effect in the repeat runs; an effect the other way counts as inactive or inconclusive)
Outline: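 Tet-on ROR gamma CHO cells (1,000/well) were plated 4 hr, given compounds in DMSO for 2 hr at 37 C, then induced with 1 uM final doxycycline for 16 hr. Viability was read as ATP by CellTiter-Glo luminescence after 30 min.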

[16] = qHTS assay to identify small molecule agonists of the AP-1 signaling pathway (AID 1159526); note: % is set by controls: 0 for no effect and ±100 for the full control effect
[17] = target: Vitamin D3 receptor (Homo sapiens) (UniProt P11473); assay: qHTS assay to identify small molecule agonists of the vitamin D receptor (VDR) signaling pathway (AID 743222); note: potency is the fitted concentration of half-maximal effect
Chain of Vitamin D3 receptor (Homo sapiens) (P11473 whole entry, looked up): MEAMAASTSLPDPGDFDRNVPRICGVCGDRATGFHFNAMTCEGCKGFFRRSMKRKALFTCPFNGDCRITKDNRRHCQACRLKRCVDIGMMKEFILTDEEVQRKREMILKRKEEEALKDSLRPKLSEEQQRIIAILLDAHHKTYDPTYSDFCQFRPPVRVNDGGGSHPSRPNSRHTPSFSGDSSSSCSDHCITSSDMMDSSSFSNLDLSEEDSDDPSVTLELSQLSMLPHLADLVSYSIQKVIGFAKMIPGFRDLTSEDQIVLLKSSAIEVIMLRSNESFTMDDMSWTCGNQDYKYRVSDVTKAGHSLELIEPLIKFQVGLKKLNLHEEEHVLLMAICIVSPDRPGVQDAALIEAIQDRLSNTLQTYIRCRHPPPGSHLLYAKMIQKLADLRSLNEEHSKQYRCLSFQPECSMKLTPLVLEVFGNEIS
Outline: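 Agonist activity measured in VDR-bla reporter cells. Exposure 16 h, 37C, 5% CO2; detection by B/G FRET substrate, 2 h RT.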

[18] = target: Vitamin D3 receptor (Homo sapiens) (UniProt P11473); assay: qHTS assay to identify small molecule antagonists of the vitamin D receptor (VDR) signaling pathway (AID 743223; active = well fitted inhibition curve with a large enough effect in the signal ratio in the repeat runs, not every such curve was filed as active; the % refers to the signal ratio; note: % is set by controls: 0 for no effect and ±100 for the full control effect)
Outline: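 After VDR-bla cells are plated and left 4 h at 37C, DMSO-dissolved compounds and 3 nM (final) calcitriol agonist are added. Incubation continues 16 h at 37C; FRET beta-lactamase substrate then develops 2 h at room temperature.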

[19] = target: Retinoic acid receptor RXR-alpha (Homo sapiens) (UniProt P19793); assay: qHTS assay to identify small molecule agonists of the RXR signaling pathway (AID 1159527); note: nearly all actives have a fitted effect of over 35% in size; note: potency is the fitted concentration of half-maximal effect
Chain of Retinoic acid receptor RXR-alpha (Homo sapiens) (P19793 whole entry, looked up): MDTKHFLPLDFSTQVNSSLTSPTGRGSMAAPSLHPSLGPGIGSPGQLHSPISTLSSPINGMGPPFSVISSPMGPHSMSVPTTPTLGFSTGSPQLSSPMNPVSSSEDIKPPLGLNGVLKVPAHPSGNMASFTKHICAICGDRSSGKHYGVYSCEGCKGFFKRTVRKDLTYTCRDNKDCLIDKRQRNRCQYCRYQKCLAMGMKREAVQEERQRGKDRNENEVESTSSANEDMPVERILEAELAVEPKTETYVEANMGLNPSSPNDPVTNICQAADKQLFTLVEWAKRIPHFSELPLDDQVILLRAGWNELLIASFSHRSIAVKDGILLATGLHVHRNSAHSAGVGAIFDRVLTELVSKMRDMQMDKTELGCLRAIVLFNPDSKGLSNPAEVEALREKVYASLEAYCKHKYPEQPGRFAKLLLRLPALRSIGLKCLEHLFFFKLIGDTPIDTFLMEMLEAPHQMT
Outline: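 Reporter activation is measured as beta-lactamase activity via FRET substrate cleavage (emission 460/530 nm) in HEK 293T cells expressing an RXR-alpha-driven bla construct, following 16 hr compound exposure at 37 C.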

[20] = target: Bile acid receptor (Homo sapiens) (UniProt Q96RI1); assay: qHTS assay to identify small molecule antagonists of the farnesoid-X-receptor (FXR) signaling pathway (AID 743217; active = well fitted inhibition curve with a large enough effect in the signal ratio in the repeat runs, not every such curve was filed as active; the % refers to the signal ratio; note: % is set by controls: 0 for no effect and ±100 for the full control effect)
Outline: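 Beta-lactamase reporter under UAS control in HEK 293T cells; compound exposure 16 h at 37 °C in the presence of chenodeoxycholic acid (50 uM final); signal from B/G FRET substrate after 2 h at room temperature.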

CCOC(=O)CCN(SN(C)C(=O)Oc1cccc2c1OC(C)(C)C2)C(C)C
inactive: Potency [1] | Potency [2] | Potency [3] | Potency [4] | Potency [5] | Potency [6] | Potency [7] | Potency [8] | Potency [9] | Potency [11]
active: Potency [10] 30.6 µM

CNC(=O)CSP(=O)(OC)OC
inactive: Potency [12] | Potency [1] | Potency [13] | Potency [4] | Potency [5] | Potency [6] | Potency [14] | Potency [7] | Potency [8] | Potency [9] | Potency [15] | Potency [11] | Potency [16]

Clc1c(Cl)c(Cl)c(Cl)c(Cl)c1Cl
inactive: activity change, negative = cytotoxicity [12] 0.119% [at 5.95 µM] | activation [1] -6.6% [at 5.95 µM] | viability change, negative = cytotoxic [2] 0.753% [at 6.26 µM] | ratio activity, negative = inhibition [13] -0.823% [at 6.26 µM] | viability change, negative = cytotoxic [3] 24.1% [at 5.95 µM] | activity change, negative = cytotoxicity [5] 10.7% [at 5.95 µM] | activation [17] -0.148% [at 6.01 µM] | activity change, negative = inhibition [18] 0.227% [at 6.95 µM] | viability change, negative = cytotoxic [14] -2.04% [at 6.95 µM] | activity, negative = cytotoxic [7] 7.25% [at 6.95 µM] | activation [8] -1.07% [at 6.95 µM] | activity, negative = cytotoxicity [15] 5.16% [at 8.39 µM] | activity change, negative = inhibition [10] 5.22% [at 8.39 µM] | viability change, negative = cytotoxic [11] 5.85% [at 6.97 µM] | activation [16] -2.52% [at 6.97 µM] | activation [19] 5.73% [at 6.98 µM]

O=S1(=O)OCC2C(CO1)C1(Cl)C(Cl)=C(Cl)C2(Cl)C1(Cl)Cl (stereo not drawn)
active: Potency [6] 49 µM | Potency [10] 19.3 µM
inactive: Potency [1] | Potency [13] | Potency [4] | Potency [7] | Potency [8] | Potency [9]

CSC(=O)c1c(C(F)F)nc(C(F)(F)F)c(C(=O)SC)c1CC(C)C
inactive: Potency [1] | Potency [13] | Potency [3] | Potency [5] | Potency [7] | Potency [8] | Potency [9] | Potency [11] | Potency [16]
active: Potency [6] 43.4 µM | Potency [10] 54.2 µM

CN1[C@@H]2CC[C@H]1CC(O)C2 (stereo partly drawn)
inactive: Potency [1] | Potency [2] | Potency [13] | Potency [3] | Potency [5] | Potency [17] | Potency [18] | Potency [6] | Potency [14] | Potency [7] | Potency [8] | Potency [9] | Potency [15] | Potency [11] | Potency [16]

CC(C)(C)c1ccc(OP(=O)(Oc2ccccc2)Oc2ccccc2)cc1
inactive: Potency [1] | Potency [3] | Potency [4] | Potency [17] | Potency [18] | Potency [7] | Potency [8] | Potency [9] | Potency [15] | Potency [16]
active: Potency [13] 22 µM

COCCC#N
inactive: Potency [12] | Potency [1] | Potency [2] | Potency [13] | Potency [3] | Potency [17] | Potency [18] | Potency [6] | Potency [14] | Potency [7] | Potency [8] | Potency [15] | Potency [10] | Potency [11] | Potency [16] | Potency [19]

[Cl-].[Cl-].[Cl-].[Yb+3]
inactive: Potency [12] | Potency [2] | Potency [3] | Potency [5] | Potency [6] | Potency [7] | Potency [8] | Potency [9] | Potency [15] | Potency [11] | Potency [16]

CO/N=C(/C1=NOCCO1)c1ccccc1Oc1ncnc(Oc2ccccc2Cl)c1F
active: Potency [10] 0.968 µM
inactive: Potency [1] | Potency [5] | Potency [7] | Potency [8] | Potency [9] | Potency [11] | Potency [16]

Oc1ccc(Cl)c(Cl)c1
inactive: Potency [1] | Potency [13] | Potency [5] | Potency [17] | Potency [6] | Potency [14] | Potency [7] | Potency [8] | Potency [9] | Potency [11] | Potency [16] | Potency [19]
active: Potency [10] 17 µM

CCC(OC(C)=O)C(CC(C)NC)(c1ccccc1)c1ccccc1 (stereo not drawn)
active: Potency [12] 15.5 µM | Potency [2] 30.9 µM | Potency [3] 61.6 µM | Potency [14] 44 µM
inactive: Potency [4] | Potency [17] | Potency [7] | Potency [8] | Potency [9] | Potency [11]

c1csc(-c2ccc(-c3cccs3)s2)c1
active: Potency [1] 43.6 µM | Potency [17] 24.5 µM | Potency [8] 49 µM | Potency [19] 21.9 µM
inactive: Potency [12] | Potency [2] | Potency [20] | Potency [3] | Potency [5] | Potency [6] | Potency [14] | Potency [7] | Potency [9] | Potency [15] | Potency [11]

Oc1ccc2[nH]cc(CCCCN3CC=C(c4ccccc4)CC3)c2c1
inactive: Potency [5] | Potency [6] | Potency [14] | Potency [7] | Potency [9] | Potency [15] | Potency [11] | Potency [19]
active: Potency [8] 4.25 µM

Oc1ccc([C@H]2CNCc3c2ccc(O)c3O)cc1O
inactive: Potency [12] | Potency [1] | Potency [2] | Potency [20] | Potency [3] | Potency [4] | Potency [5] | Potency [17] | Potency [18] | Potency [6] | Potency [14] | Potency [7] | Potency [8] | Potency [9] | Potency [11] | Potency [16] | Potency [19]

CCCCN(CCCC)C(=S)S
inactive: Potency [12] | Potency [3] | Potency [5] | Potency [17] | Potency [6] | Potency [14] | Potency [7] | Potency [8] | Potency [9] | Potency [15] | Potency [11] | Potency [19]

CC(Cc1ccccc1)N(C)Cc1ccco1 (stereo not drawn)
inactive: Potency [12] | Potency [1] | Potency [2] | Potency [13] | Potency [20] | Potency [3] | Potency [4] | Potency [5] | Potency [17] | Potency [18] | Potency [6] | Potency [7] | Potency [8] | Potency [9] | Potency [15] | Potency [11] | Potency [19]
